Source: PubChem BioAssay (NCATS)
Calls of active or inactive are those of the source. The call rests on the fitted dose curve; in most records, active means well fitted curve in the direction sought with a large enough effect; inactive means no such curve, though single readings can be large or run the other way.

Assay: qHTS for small molecule inhibitors of Yes1 kinase: Counter Assay (AID 686950);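 further: no kinase present so only ADP-Glo detection of a fixed ADP amount is tested; luminescence from ADP-Glo reporting ADP in a fixed ATP and ADP mixture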
Conditions: series mostly up to 76.9 µM
Summary of the method: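 Measuring interference with ADP-Glo, the assay ran 60 min at room temperature on an ATP/ADP mix lacking enzyme. Values were normalized to ATP-plus-ADP (maximum) and ATP-only (minimum) DMSO controls.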

Structure (SMILES)	outcome
CC(=O)Nc1sc2c(c1-c1nc3ccccc3s1)CNC2	inactive
C=CC(=O)Nc1cc2c(Nc3ccc(F)c(Cl)c3)ncnc2cc1C#CC(C)(C)N1CCN(C)CC1	inactive
C=CCn1c(=O)c2cnc(Nc3ccc(N4CCN(C)CC4)cc3)nc2n1-c1cccc(C(C)(C)O)n1	inactive
Nc1ccc(C(=O)c2cc3c(ccc4ccccc43)[nH]2)cc1	inactive
O=c1[nH]nc(Sc2ncc([N+](=O)[O-])s2)n1-c1ccc2c(c1)OCCO2	inactive
C=CC(=O)Nc1cccc(Oc2nc(Nc3ccc(N4CCN(C)CC4)cc3OC)ncc2Cl)c1	inactive
